What all share (assay): Primary qHTS to identify gynecologic anti-cancer compounds using libraries of approved drugs and bioactive compounds (AID 1345084); also: nearly all actives have a fitted effect of over 55% in size
For one assay, the system named is CAOV3. To be noted: Gynecologic cancer cell panel viability, ATPlite luminescence, 48 h; series mostly up to 57.5 µM. The method, boiled down:
(§1)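 Five-concentration response, 48 h; readout is ATP-driven luciferase luminescence.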
For orientation: In ATP-based viability assays light output follows the ATP content of the culture.

The subject of another assay is CASKI. To be noted: Gynecologic cancer cell panel viability, ATPlite luminescence, 48 h; series mostly up to 57.5 µM. The method, boiled down: as §1
The next assay relates to Es-2. As to conditions: Gynecologic cancer cell panel viability, ATPlite luminescence, 48 h; series mostly up to 57.5 µM. The method, boiled down: as §1
The subject of another assay is HeLa. To be noted: Gynecologic cancer cell panel viability, ATPlite luminescence, 48 h; series mostly up to 57.5 µM. In a few lines:
as §1

The next assay deals with Hek293T. As to conditions: Gynecologic cancer cell panel viability, ATPlite luminescence, 48 h, control line for the selectivity index; series mostly up to 57.5 µM. In a few lines: as §1
For the next assay, the system named is JEG-3. To be noted: Gynecologic cancer cell panel viability, ATPlite luminescence, 48 h; series mostly up to 57.5 µM. In a few lines: as §1
A further assay concerns OV90. To be noted: Gynecologic cancer cell panel viability, ATPlite luminescence, 48 h; series mostly up to 57.5 µM. In a few lines: as §1
The subject of a further assay is PA-1. To be noted: Gynecologic cancer cell panel viability, ATPlite luminescence, 48 h; series mostly up to 57.5 µM. In a few lines: as §1
Another assay deals with SKOV3. As to conditions: Gynecologic cancer cell panel viability, ATPlite luminescence, 48 h; series mostly up to 57.5 µM. The method, boiled down: as §1
The next assay concerns Tov-21-G. As to conditions: Gynecologic cancer cell panel viability, ATPlite luminescence, 48 h; series mostly up to 57.5 µM. The method, boiled down: as §1

The structures appear in SMILES notation. “And” between values parts separate entries of the source, which are not always exact repeats. Identical values can stand only once. Results filed as inconclusive are left out. More than one record can exist for a structure, and the calls need not agree. The source made the active and inactive calls. Calls follow the shape of the dose curve; as a rule, active = well fitted cell-killing curve with a large enough effect; inconclusive = small, poorly fitted or top-dose-only effect, or effect the other way; inactive = flat fitted curve, though single readings scatter.
Potency is read from the fitted curve at half-maximal effect.

Regarding `O=C1NCN(c2ccccc2)C12CCN(CC1COc3ccccc3O1)CC2` (stereo not given), the Potency result with CAOV3, with CASKI, with Es-2, in the assay on HeLa, in the assay on Hek293T and in the assay with JEG-3 was “inactive” in each case. The Potency result with OV90, in the assay on PA-1, in the assay on SKOV3 and in the assay on Tov-21-G was “inactive” throughout.
With `NCCc1cc(O)c(O)cc1O`, the Potency result in the assay with CAOV3, in the assay with CASKI, in the assay on Es-2, with HeLa, in the assay with Hek293T and in the assay on JEG-3 was “inactive” each time. Further, the Potency entry in the assay with OV90, in the assay on PA-1, in the assay on SKOV3 and with Tov-21-G was “inactive” in each case.
On to `CC(=O)[C@H]1CC[C@H]2[C@@H]3CC[C@H]4C[C@](C)(O)CC[C@]4(C)[C@H]3CC[C@]12C`, for which the Potency entry with CAOV3, in the assay with CASKI, with Es-2, with HeLa, in the assay with Hek293T and in the assay with JEG-3 was “inactive” throughout. The Potency result in the assay with OV90, with PA-1, in the assay on SKOV3 and in the assay on Tov-21-G was “inactive” each time.
Turning to `CCCN1CCC[C@@H]2Cc3[nH]ncc3C[C@H]21`, the Potency entry in the assay on CAOV3, in the assay with CASKI, in the assay with Es-2, in the assay with HeLa, in the assay with Hek293T and with JEG-3 was “inactive” each time. For the same compound, the Potency entry in the assay on OV90, in the assay on PA-1, in the assay with SKOV3 and in the assay on Tov-21-G was “inactive” throughout.
On to `C[C@@H]1O[C@@H](O[C@H]2C[C@@H](O)[C@]3(CO)[C@H]4[C@H](O)C[C@]5(C)[C@@H](C6=CC(=O)OC6)CC[C@]5(O)[C@@H]4CC[C@]3(O)C2)[C@H](O)[C@H](O)[C@H]1O`, for which the Potency in the assay with CAOV3 was 251 nM (active) and 199 nM (active); in the assay with CASKI, 562 nM (active) and 794 nM (active); in the assay on Es-2, 316 nM (active) and 141 nM (active); in the assay on HeLa, 224 nM (active) and 158 nM (active); in the assay with Hek293T it was 282 nM (active) and 178 nM (active); in the assay with JEG-3, 355 nM (active). Also, the Potency was 447 nM (active) and 794 nM (active) in the assay with OV90; 316 nM (active) and 141 nM (active) with PA-1; 251 nM (active) and 158 nM (active) with SKOV3; 251 nM (active) and 141 nM (active) in the assay with Tov-21-G.
On to `CCN(CC)C(=O)N[C@@H]1C=C2c3cccc4[nH]cc(c34)C[C@@H]2N(C)C1`, for which the Potency result in the assay with CAOV3, with CASKI, in the assay on Es-2, with HeLa, in the assay on Hek293T and with JEG-3 was “inactive” each time. Further, the Potency entry with OV90, with PA-1, with SKOV3 and in the assay with Tov-21-G was “inactive” each time.
Regarding `COc1ccc(C(CN(C)C)C2(O)CCCCC2)cc1` (stereo not given), the Potency result in the assay on CAOV3, in the assay with CASKI, in the assay with Es-2, with HeLa, in the assay on Hek293T and with JEG-3 was “inactive” in each case. Further, the Potency result in the assay with OV90, in the assay with PA-1, in the assay with SKOV3 and in the assay on Tov-21-G was “inactive” in each case.
In the case of `CC(=O)[C@H]1CC[C@H]2[C@@H]3CC[C@H]4C[C@H](O)CC[C@]4(C)[C@H]3C(=O)C[C@]12C`, the Potency result with CAOV3, in the assay on CASKI, with Es-2, in the assay with HeLa, in the assay with Hek293T and in the assay with JEG-3 was “inactive” throughout. In addition, the Potency result with OV90, in the assay on PA-1, with SKOV3 and in the assay with Tov-21-G was “inactive” each time.
As to `COC[C@@H](NC(C)=O)C(=O)NCc1ccccc1`, the Potency entry in the assay on CAOV3, with CASKI, with Es-2, with HeLa, with Hek293T and in the assay with JEG-3 was “inactive” throughout. Further, the Potency result in the assay on OV90, in the assay with PA-1, in the assay on SKOV3 and with Tov-21-G was “inactive” throughout.
In the case of `O=C(O)C(=O)c1cn(Cc2ccccc2)c2ccc(-c3ccc(OC(F)(F)F)cc3)cc12`, the Potency result with CAOV3, in the assay on CASKI, with Es-2, in the assay on HeLa, in the assay on Hek293T and in the assay on JEG-3 was “inactive” in each case. Besides, the Potency entry in the assay on OV90, in the assay with PA-1, with SKOV3 and in the assay on Tov-21-G was “inactive” in each case.
As for `Oc1cc(Cl)ccc1Oc1ccc(Cl)cc1Cl`, the Potency result in the assay with CAOV3, with Es-2, in the assay with Hek293T, in the assay on JEG-3, in the assay with OV90 and in the assay with PA-1 was “inactive” throughout. Also, in the assay on Tov-21-G, the Potency result was “inactive”. Also, the Potency in the assay with CASKI is 39.8 µM (active) and inactive; in the assay on HeLa, 44.7 µM (active) and inactive; in the assay with SKOV3 it was 35.5 µM (active) and inactive.
For `O=c1[nH]c2ccccc2n1CCCN1CCC(n2c(=O)[nH]c3cc(Cl)ccc32)CC1`, the Potency result in the assay on CAOV3, in the assay on CASKI, with Es-2, with HeLa, in the assay with Hek293T and with JEG-3 was “inactive” in each case. For the same compound, the Potency result with OV90, with PA-1, in the assay with SKOV3 and with Tov-21-G was “inactive” each time.
In the case of `Cn1cc(C2=C(c3cn(C4CCN(Cc5ccccn5)CC4)c4ccccc34)C(=O)NC2=O)c2ccccc21`, the Potency result in the assay with CAOV3, in the assay with CASKI, with Es-2, in the assay on HeLa, in the assay with Hek293T and with JEG-3 was “inactive” each time. The Potency entry in the assay with OV90, in the assay with PA-1, in the assay on SKOV3 and with Tov-21-G was “inactive” each time.
Regarding `CCCC(C)(COC(N)=O)COC(=O)NC(C)C` (stereo not given), the Potency entry with CAOV3, in the assay with CASKI, with Es-2, in the assay on HeLa, in the assay on Hek293T and in the assay on JEG-3 was “inactive” each time. Moreover, the Potency entry in the assay with OV90, in the assay on PA-1, in the assay with SKOV3 and in the assay on Tov-21-G was “inactive” throughout.
As for `Cc1ccc2c(c1)C1CN(C)CCC1N2` (stereo not given), the Potency entry with CAOV3, in the assay on CASKI, in the assay on Es-2, in the assay with HeLa, in the assay on Hek293T and in the assay on JEG-3 was “inactive” in each case. The Potency entry with OV90, with PA-1, in the assay with SKOV3 and in the assay on Tov-21-G was “inactive” each time.
In the case of `Cn1c(CCCC(=O)O)nc2cc(N(CCCl)CCCl)ccc21`, the Potency result with CAOV3, in the assay on CASKI, in the assay on Es-2, in the assay on HeLa, in the assay with Hek293T and in the assay with JEG-3 was “inactive” in each case. The Potency result in the assay with OV90, in the assay with PA-1, in the assay on SKOV3 and in the assay on Tov-21-G was “inactive” each time.

For the origin of these results see PubChem BioAssay (NCATS).
